Source: PMC4336329 (PLoS ONE, 2015)
Among all 310,000 compounds or so, about 14,000 (4.5%) showed an effect of 50% or more. The effect is printed as a negative number. Many of the other results were omitted from the sample, so strong results are more common in it than they were.

Target: human ether-à-go-go-related gene (hERG) potassium channel (human, UniProt Q12809)
Test: primary screen, population patch clamp on CHO cells stably expressing hERG; higher = less effect of the substance
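Also: peak tail current of the secondary pulse compared with the same well before compound.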

Sequence of human ether-à-go-go-related gene (hERG) potassium channel (Q12809 whole entry, looked up): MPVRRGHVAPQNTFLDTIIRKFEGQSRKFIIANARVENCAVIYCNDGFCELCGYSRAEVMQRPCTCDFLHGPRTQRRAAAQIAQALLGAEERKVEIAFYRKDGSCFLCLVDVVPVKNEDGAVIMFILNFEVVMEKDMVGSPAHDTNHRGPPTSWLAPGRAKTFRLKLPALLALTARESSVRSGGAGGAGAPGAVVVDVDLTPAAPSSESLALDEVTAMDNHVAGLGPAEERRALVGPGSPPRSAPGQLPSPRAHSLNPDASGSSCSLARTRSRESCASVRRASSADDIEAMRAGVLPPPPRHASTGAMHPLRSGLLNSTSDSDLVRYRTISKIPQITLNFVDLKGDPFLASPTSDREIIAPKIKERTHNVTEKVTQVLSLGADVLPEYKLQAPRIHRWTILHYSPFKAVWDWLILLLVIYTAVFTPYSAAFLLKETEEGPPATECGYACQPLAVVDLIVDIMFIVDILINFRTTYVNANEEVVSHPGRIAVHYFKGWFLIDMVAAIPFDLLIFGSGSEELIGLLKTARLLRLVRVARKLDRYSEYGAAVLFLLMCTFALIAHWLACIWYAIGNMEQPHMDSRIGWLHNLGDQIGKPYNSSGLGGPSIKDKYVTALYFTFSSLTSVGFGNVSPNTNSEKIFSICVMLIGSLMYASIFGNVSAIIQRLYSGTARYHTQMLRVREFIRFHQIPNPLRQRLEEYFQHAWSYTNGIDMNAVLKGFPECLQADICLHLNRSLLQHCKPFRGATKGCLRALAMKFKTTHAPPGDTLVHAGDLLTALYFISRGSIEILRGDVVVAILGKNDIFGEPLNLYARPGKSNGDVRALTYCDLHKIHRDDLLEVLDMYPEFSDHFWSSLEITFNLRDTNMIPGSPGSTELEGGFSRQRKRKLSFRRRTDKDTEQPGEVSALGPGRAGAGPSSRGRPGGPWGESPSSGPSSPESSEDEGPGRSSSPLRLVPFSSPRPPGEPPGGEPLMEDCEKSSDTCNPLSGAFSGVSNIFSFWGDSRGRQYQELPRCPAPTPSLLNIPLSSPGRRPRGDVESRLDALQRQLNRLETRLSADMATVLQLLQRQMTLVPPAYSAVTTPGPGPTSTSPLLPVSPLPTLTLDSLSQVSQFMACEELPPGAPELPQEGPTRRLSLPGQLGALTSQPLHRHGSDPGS

| SMILES | hERG current change (%, negative = inhibition) at 10uM |
| --- | --- |
| COc1ccc(N2CCN(CC(O)COCc3ccccc3)CC2)cc1.Cl (stereo not drawn) | -25.2% |
| CC1CCCN(CCCNC(=O)CCn2nc(-c3ccccc3)ccc2=O)C1 (stereo not drawn) | -39% |
| O=C(Nc1ccc2snnc2c1)N1CCSCC1 | 6.76% |
| CCCCn1c(-c2cccnc2)nc2cc3[nH]c(=O)c(C(C)C)nc3cc21 | -50.4% |
| O=C(CSc1nc2[nH]ncc2c(=O)[nH]1)Nc1ccc(Cl)c(Cl)c1 | 6.06% |
| CN1CCc2c(n(CC(O)CNCc3ccccc3)c3ccccc23)C1=O.Cl (stereo not drawn) | -52.8% |
| CC1CCCC(C)N1CC(O)COCC1COc2ccccc2O1.Cl (stereo not drawn) | -15.8% |
| [Cl-].[NH3+]CCCn1c(C(=O)c2ccc(Cl)cc2)c2ccc([N+](=O)[O-])cc2[n+]1[O-] | -63.8% |
| COc1ccc(Cc2noc(CN3CCNC(=O)CC3)n2)cc1OC | 6.36% |
| CCc1ccc2[nH]c(=O)c(CN(CCN3CCOCC3)C(=O)Nc3ccccc3F)cc2c1 | -23.1% |
| COC(=O)c1ccc(Oc2cc(C)nc(Cl)n2)cc1 | 13.9% |
| CC(=O)Nc1ccc(N2CCN(c3ccc(C(F)(F)F)cn3)CC2)nc1 | -3.49% |
| CN1CCN(c2nc3c(c(=O)n(C)c(=O)n3C)n2Cc2ccc(Cl)cc2)CC1 | -39.5% |
| Cc1cccn2c(=O)c(/C=C(\C#N)C(=O)NCc3ccco3)c(N3CCC(C(N)=O)CC3)nc12 | -43% |
| CC(C)C[C@@H](CO)N1CCN(CCCc2ccccc2)CCC1=O | -31.1% |
| O=C(CSc1ccc(F)cc1)N1CCC(c2nc3ccccc3s2)CC1 | -67.1% |
| Cc1ccc(C(=O)Nc2c(C)n(C)n(-c3ccccc3)c2=O)cc1S(=O)(=O)N1CCOCC1 | 0.249% |
| Cc1cc(O)ccc1N/C=C(\C#N)c1nc2ccccc2o1 | 10.2% |
| CC(=O)c1ccccc1NC(=O)C1C2CCC(O2)C1C(=O)O (stereo not drawn) | 8.81% |
| OC1C=CSc2nc3ccccc3n21 (stereo not drawn) | 4.02% |
| Br.N=C1c2ccccc2CN1NC(=O)COc1ccc(Cl)cc1 | -50.4% |
| CCOc1ccc(-n2c(SCC)nc3c(c2=O)SCC3)cc1 | 15% |
| O=C(OC(C(=O)NCc1ccc2c(c1)OCO2)c1ccccc1F)c1ccco1 (stereo not drawn) | -31.1% |

| SMILES | hERG current change (%, negative = inhibition) at 10uM |
| --- | --- |
| Cc1cccn2cc(CCNS(=O)(=O)c3ccc([N+](=O)[O-])cc3)nc12 | -22.7% |
| CCCc1ccc(Oc2c(-c3ccc(O)c(C)c3O)n[nH]c2C)cc1 | -13.2% |
| COc1ccc(OCCN2CCN(C(=O)c3ccc(OC)c(OC)c3)CC2)cc1 | -58.8% |
| CCS(=O)(=O)c1ccc(-c2cccc(NC(=O)COc3ccccc3)c2)nn1 | 6.57% |
| Cc1ccc(Cn2nnnc2CN2CCC(O)(c3ccc(F)cc3)CC2)cc1 | -7.64% |
| O=C(Cn1cc[n+](Cc2ccccc2)c1)c1ccc([N+](=O)[O-])cc1.[Br-] | -23.7% |
| CCCCNC(=O)Nc1nnc(-c2ccc(OCC)cc2)o1 | 10.1% |
| CCn1cc(CN(C)S(=O)(=O)c2ccc3ccccc3c2)c(C)n1 | -1.17% |
| COc1cc(CNCCO)cc(Cl)c1OCc1ccc(Cl)cc1Cl.Cl | -7.34% |
| CC(C)C[C@H]1CN=C(Nc2ccccc2)N1CC(C)C | -3.04% |
| O=c1[nH]nc(N/N=C/c2ccc(Cl)cc2Cl)c(=O)[nH]1 | -1.17% |
| CCN(CC)CCN=Cc1c(O)n(CCC2=CCCCC2)c(=O)[nH]c1=O | -65.6% |
| COC(=O)CCC(=O)OC1(C)C(=O)C2=CN(Cc3ccc(OC)cc3)C(c3ccc(OC)cc3)=CC2=C(Br)C1=O (stereo not drawn) | -58.7% |
| CC(=O)c1cccc(NC(=O)c2ccc(Br)o2)c1 | -1.49% |
| O=c1[nH]c(N/N=C/c2ccccc2)nc2ccccc12 | -14.9% |
| CCOC(=O)C1(CCOc2ccccc2)CCN(Cc2cccc(OC)c2O)CC1 | -70.5% |
| CCCN1CCN(CCCNC(=O)Cn2nc(-c3ccccc3)ccc2=O)CC1 | -22.2% |
| CC(=O)c1sc2nsc(SCCN3CCCC3)c2c1N | -0.32% |
| CC(C)n1c(SCc2cc(=O)[nH]c3ccccc23)nc2c1c(=O)n(C)c(=O)n2C | -7.13% |
| CSc1ccc(CN(C)CC(=O)NCCc2ccccc2)cc1 | -35.5% |
| CCn1cnc2c1c(=O)n(CC(=O)Nc1ccc(C(N)=O)cc1)c(=O)n2Cc1ccccc1 | 13.8% |
| COc1ccccc1NC(=O)Cc1coc2cc(C)ccc12 | -13.1% |
